Out of some 5,500 compounds screened, about 2,000 (36%) were called active. About 18% were inconclusive and are not listed. No stated cut-off is given here; in the data, active means normalized growth mostly below about 0.91 (no sharp cut-off); inconclusive means no clear call, values can overlap the other calls; inactive means mostly above about 0.92. Some of the results follow.
Experiment: chemical genetic growth profiling, strain panel (AID 1159580);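 further: tested at 20 µM; growth read once vehicle control cultures reached saturation at 30 °C; 1 = growth at the plate median or of vehicle wells; lower values mean less growth of the strain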
Settings: S. cerevisiae deletion strains, growth OD
[1] = locus YAL040C, strain CLN3, active compounds read low
[2] = locus YCL061C, strain MRC1 (second series), active compounds read low
[3] = locus YDR363W, strain ESC2, active compounds read low
[4] = locus YER002W, strain NOP16, active compounds read low
[5] = locus YGR229C, strain SMI1, active compounds read low
[6] = locus YMR307W, strain GAS1, active compounds read low
[7] = locus YNL175C, strain NOP13, active compounds read low
[8] = locus YNL197C, strain WHI3, active compounds read low
[9] = locus YNL224C, strain SQS1, active compounds read low
[10] = locus YOR083W, strain WHI5 (second series), active compounds read low

Measured: normalized growth

CN[C@H](CC(C)C)C(=O)N[C@H]1C(=O)N[C@@H](CC(N)=O)C(=O)N[C@H]2C(=O)N[C@H]3C(=O)N[C@H](C(=O)N[C@H](C(=O)O)c4cc(O)cc(O)c4-c4cc3ccc4O)[C@H](O)c3ccc(c(Cl)c3)Oc3cc2cc(c3O[C@@H]2O[C@H](CO)[C@@H](O)[C@H](O)[C@H]2O[C@H]2C[C@](C)(N)[C@H](O)[C@H](C)O2)Oc2ccc(cc2Cl)[C@H]1O
inactive: [1] 0.985 | [2] 1.01 | [3] 1.01 | [4] 1.01 | [5] 1.03 | locus YMR263W, strain SAP30, active compounds read low 0.997 | [6] 1 | locus YNL153C, strain GIM3, active compounds read low 0.984 | [7] 1.01 | [8] 1.03 | [9] 0.991 | [10] 0.985

CCCN(CCC)CCc1cccc2c1CC(=O)N2
inactive: locus YAL021C, strain ccr4, active compounds read low 0.978 | locus YAL026C, strain drs2, active compounds read low 0.979 | locus YAL030W, strain snc1, active compounds read low 0.981 | [1] 1.03 | locus YBL061C, strain skt5, active compounds read low 0.963 | locus YBR009C, strain hhf1, active compounds read low 0.984 | locus YBR023C, strain chs3, active compounds read low 0.962 | locus YBR171W, strain sec66, active compounds read low 0.96 | locus YBR231C, strain swc5, active compounds read low 0.99 | locus YBR279W, strain paf1, active compounds read low 0.977 | locus YCL011C, strain gbp2, active compounds read low 0.981 | locus YCL016C, strain dcc1, active compounds read low 0.964 | [2] 0.997 | locus YCL061C, strain MRC1, active compounds read low 0.965 | locus YCL069W, strain vba3, active compounds read low 0.966 | locus YCR088W, strain abp1, active compounds read low 0.969 | locus YDL005C, strain med2, active compounds read low 0.977 | locus YDL040C, strain nat1, active compounds read low 0.977 | locus YDR001C, strain nth1, active compounds read low 0.968 | locus YDR069C, strain doa4, active compounds read low 0.983 | locus YDR137W, strain rgp1, active compounds read low 0.951 | locus YDR159W, strain sac3, active compounds read low 0.966 | locus YDR195W, strain ref2 0.949 | locus YDR297W, strain sur2, active compounds read low 0.978 | locus YDR334W, strain swr1, active compounds read low 0.954 | locus YDR335W, strain msn5, active compounds read low 0.969 | [3] 1.03 | locus YDR392W, strain spt3, active compounds read low 0.96 | locus YEL003W, strain gim4, active compounds read low 0.973 | locus YEL037C, strain rad23, active compounds read low 0.971 | locus YEL061C, strain CIN8 (second series), active compounds read low 0.981 | [4] 1.02 | locus YER015W, strain faa2, active compounds read low 0.987 | locus YER016W, strain bim1, active compounds read low 0.975 | locus YER111C, strain swi4, active compounds read low 0.955 | locus YER155C, strain BEM2 (second series), active compounds read low 0.959 | locus YFR010W, strain ubp6, active compounds read low 0.967 | locus YGL167C, strain pmr1, active compounds read low 0.963 | locus YGL173C, strain kem1, active compounds read low 0.969 | locus YGL227W, strain vid30, active compounds read low 0.972 | locus YGL240W, strain doc1, active compounds read low 0.991 | locus YGL253W, strain hxk2, active compounds read low 0.993 | locus YGR078C, strain PAC10, active compounds read low 0.988 | [5] 1.04 | locus YHR013C, strain ard1, active compounds read low 0.94 | locus YHR027C, strain rpn1, active compounds read low 0.959 | locus YHR030C, strain SLT2, active compounds read low 0.947 | locus YHR079C, strain IRE1, active compounds read low 0.941 | locus YHR142W, strain chs7, active compounds read low 0.952 | locus YJL092W, strain hpr5, active compounds read low 0.966 | locus YJL095W, strain BCK1 (second series), active compounds read low 0.972 | locus YJL095W, strain BCK1, active compounds read low 1.01 | locus YJL115W, strain asf1, active compounds read low 0.958 | locus YJL129C, strain trk1, active compounds read low 0.973 | locus YJL154C, strain vps35, active compounds read low 0.974 | locus YJL164C, strain tpk1, active compounds read low 0.981 | locus YJL166W, strain qcr8, active compounds read low 0.988 | locus YJL187C, strain SWE1, active compounds read low 0.976 | locus YJR066W, strain TOR1, active compounds read low 0.94 | locus YJR075W, strain HOC1, active compounds read low 1.01 | locus YKL160W, strain elf1, active compounds read low 0.978 | locus YKR026C, strain gcn3, active compounds read low 0.968 | locus YKR091W, strain srl3, active compounds read low 0.983 | locus YLL001W, strain dnm1, active compounds read low 0.977 | locus YLL026W, active compounds read low 0.981 | locus YLL041C, strain sdh2, active compounds read low 0.974 | locus YLR027C, strain aat2, active compounds read low 0.972 | locus YLR113W, strain HOG1, active compounds read low 1.03 | locus YLR221C, strain rsa3, active compounds read low 0.975 | locus YLR258W, strain gsy2, active compounds read low 0.979 | locus YLR262C, strain YPT6 (second series), active compounds read low 0.976 | locus YLR320W, strain mms22, active compounds read low 0.969 | locus YLR342W, strain FKS1, active compounds read low 0.981 | locus YLR357W, strain rsc2, active compounds read low 0.961 | locus YLR370C, strain arc18, active compounds read low 0.96 | locus YLR384C, strain iki3, active compounds read low 0.969 | locus YML120C, strain ndi1, active compounds read low 0.972 | locus YMR058W, strain fet3, active compounds read low 0.977 | locus YMR125W, strain sto1, active compounds read low 0.967 | locus YMR129W, active compounds read low 0.969 | locus YMR205C, strain PFK2, active compounds read low 0.965 | locus YMR231W, strain pep5, active compounds read low 0.975 | [6] 0.95 | locus YNL071W, strain lat1, active compounds read low 0.984 | locus YNL128W, strain TEP1, active compounds read low 0.989 | [7] 1.01 | locus YNL183C, strain NPR1, active compounds read low 0.966 | [8] 0.999 | locus YNL209W, strain ssb2, active compounds read low 0.97 | [9] 0.988 | locus YNL248C, strain rpa49, active compounds read low 0.955 | locus YNL322C, strain KRE1 (second series), active compounds read low 0.985 | locus YNL322C, strain KRE1, active compounds read low 1.01 | locus YNR049C, strain mso1, active compounds read low 0.966 | locus YOR001W, strain rrp6, active compounds read low 0.972 | locus YOR070C, strain gyp1, active compounds read low 0.974 | locus YOR080W, strain dia2, active compounds read low 0.957 | [10] 1 | locus YOR083W, strain WHI5, active compounds read low 0.975 | locus YOR106W, strain vam3, active compounds read low 0.977 | locus YOR231W, strain MKK1, active compounds read low 0.978 | locus YOR265W, strain rbl2, active compounds read low 0.972 | locus YOR270C, strain vph1, active compounds read low 0.944 | locus YOR290C, strain snf2, active compounds read low 0.953 | locus YPL051W, strain arl3, active compounds read low 0.975 | locus YPL078C, strain atp4, active compounds read low 0.969 | locus YPL106C, strain sse1, active compounds read low 0.99 | locus YPL240C, strain hsp82, active compounds read low 0.976 | locus YPL241C, strain CIN2, active compounds read low 1 | locus YPL256C, strain CLN2, active compounds read low 0.943
